According to PubChem BioAssay (NCATS):
Inconclusive results are not listed. A number with no mark means an inactive call. Calls follow the shape of the dose curve; as a rule, active = well fitted inhibition curve with a large enough effect; inconclusive = small, poorly fitted or top-dose-only effect, or effect the other way; inactive = flat fitted curve, though single readings scatter.

What follows are molecules tested against ATP-dependent 6-phosphofructokinase (Trypanosoma brucei brucei) (UniProt O15648) (assay: qHTS Assay to Find Inhibitors of T. brucei phosphofructokinase: hit validation (AID 492961;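 also: luminescence reports ADP formed as PFK phosphorylates fructose-6-phosphate with ATP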)). Settings: T. brucei PFK, ADP-Glo luminescence; series mostly up to 51.4 µM; activity change, negative = inhibition: at the top concentration.
Procedure, shortened: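 PFK 1.25 nM, F6P 0.5 mM, ATP 0.1 mM, MgCl2 5 mM, 0.1 M TEA pH 8.0, Tween20 0.01%, BSA 0.1%; 45 min RT. ADP-Glo two-step detection, luminescence. qHTS titration; curve fitting with curve-class categorization.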
% is scaled to controls: 0 for no effect and ±100 for the full control effect.

Chain of ATP-dependent 6-phosphofructokinase (Trypanosoma brucei brucei) (O15648 whole entry, looked up): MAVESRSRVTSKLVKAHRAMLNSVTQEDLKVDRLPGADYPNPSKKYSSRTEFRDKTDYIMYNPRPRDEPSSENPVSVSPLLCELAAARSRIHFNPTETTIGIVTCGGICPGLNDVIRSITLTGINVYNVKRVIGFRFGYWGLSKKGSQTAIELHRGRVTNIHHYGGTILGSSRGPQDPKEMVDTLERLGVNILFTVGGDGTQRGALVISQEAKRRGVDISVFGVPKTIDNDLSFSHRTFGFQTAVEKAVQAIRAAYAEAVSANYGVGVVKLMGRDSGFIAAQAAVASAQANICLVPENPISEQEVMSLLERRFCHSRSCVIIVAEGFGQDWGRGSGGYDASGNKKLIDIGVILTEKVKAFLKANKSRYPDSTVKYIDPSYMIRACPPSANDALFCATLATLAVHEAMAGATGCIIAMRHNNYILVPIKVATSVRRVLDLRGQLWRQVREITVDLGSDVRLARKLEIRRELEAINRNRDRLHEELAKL

| Structure (SMILES) | activity change, negative = inhibition |
| --- | --- |
| CN1CCC[C@@H]1c1cccnc1 | -0.815% |
| CN1CCN(C(c2ccccc2)c2ccccc2)CC1 | -2.11% [at 24.3 µM] |
| NCCC(O)(P(=O)(O)O)P(=O)(O)O | -4% |
| O=S1(=O)c2cccc3cccc(c23)N1CCCN1CCN(c2ccc(F)cc2)CC1 | -1.05% |
| Cc1cccn2c(=O)c(-c3nnn[nH]3)cnc12 | -12.4% |
| OCc1ccccc1O | -0.845% |
| CCOC(=O)n1ccn(C)c1=S | 6.87% [at 24.3 µM] |
| CC(O)C(=O)O (centres undefined) | 0% |
| CC(=O)c1ccc2c(c1)N(CCCN1CCC(CCO)CC1)c1ccccc1S2 | -3.37% [at 24.3 µM] |
| CCOC(=O)COc1ccc2c(C)c(CCN(CC)CC)c(=O)oc2c1Cl | 1.2% |
| CCCCC1=NC2(CCCC2)C(=O)N1Cc1ccc(-c2ccccc2-c2nn[nH]n2)cc1 | -1.97% |
| C=CCc1ccc(O)c(OC)c1 | -0.595% |
| CN(C)/N=N/c1nc[nH]c1C(N)=O | -7.95% |
| O=C(O)CCCCC(=O)O | -3.38% |
| CC[N+](CC)(CCNC(=O)C(=O)NCC[N+](CC)(CC)Cc1ccccc1Cl)Cc1ccccc1Cl | -1.37% |
| CCCCCCCCCCCCCCNCCO | 3.03% |
| OC(CCN1CCCCC1)(c1ccccc1)c1ccccc1 | -0.846% |
| COc1ccc(CN2CCN(C(c3ccc(F)cc3)c3ccc(F)cc3)CC2)c(OC)c1OC | -0.171% |
| O=c1c(-c2ccccc2)c1-c1ccccc1 | -7.7% |
| c1ccc(CNCCNCc2ccccc2)cc1 | -6% |

| Structure (SMILES) | activity change, negative = inhibition |
| --- | --- |
| CCCCCCCCCCCCCCCCCC(=O)OCC(O)CO (centres undefined) | 15% |
| CN=C(NC#N)NCCSCc1csc(N=C(N)N)n1 | 8.1% |
| Clc1ccc2c(c1)CCc1cccnc1C2=C1CCNCC1 | -0.598% |
| CC(C)COC(=O)c1ccc(N)cc1 | -2.75% |
| CCN1CCC[C@H]1CNC(=O)c1c(OC)ccc(Br)c1OC | 0.835% |
| Cc1c(C(N)=O)cc([N+](=O)[O-])cc1[N+](=O)[O-] | -10.8% |
| CC(=O)OCC(=O)[C@@]1(OC(C)=O)[C@@H](C)C[C@H]2[C@@H]3C[C@H](F)C4=CC(=O)C=C[C@]4(C)[C@@]3(F)[C@@H](O)C[C@@]21C | 9% |
| CC(=O)Oc1ccc(C(=C2CCCCC2)c2ccc(OC(C)=O)cc2)cc1 | 3.65% |
| CN1CCN(CCCN2c3ccccc3Sc3ccc(S(=O)(=O)N(C)C)cc32)CC1 | -4.24% [at 24.3 µM] |
| COc1ccc(/C=C/C(=O)c2ccc(OC)cc2OC)cc1 | 8.53% |
| Nc1ccc(C(=O)O)cc1 | 9.57% |
| CCCCCCCCCCOCC(O)CN (centres undefined) | -0.0995% |
| NC(CS)C(=O)O (centres undefined) | 3.22% |
| CCCCOc1cc(C(=O)NCCN(CC)CC)c2ccccc2n1 | 0.148% [at 24.3 µM] |
| COc1c2occc2c(OC)c2c(=O)cc(C)oc12 | 10.1% [at 24.3 µM] |
| C[C@@H]1C[C@H]2[C@@H]3CCC4=CC(=O)C=C[C@]4(C)[C@@]3(F)[C@@H](O)C[C@]2(C)[C@H]1C(=O)CO | -1.63% |
| CN1CCC(=C2c3ccccc3Sc3ccccc32)CC1 | -4.55% |
| CO/N=C1\CN(c2nc3c(cc2F)c(=O)c(C(=O)O)cn3C2CC2)CC1CN (centres undefined) | 1.23% |
| C[C@H]1C[C@H]2[C@@H]3CCC4=CC(=O)C=C[C@]4(C)[C@@]3(Cl)[C@@H](O)C[C@]2(C)[C@@]1(O)C(=O)CO | -0.468% |
